From PubChem BioAssay (NCATS) come the findings set out here.

The test system of one assay is MCC-13. In words: qHTS assay to identify novel small-molecules to repurpose for Merkel cell carcinoma treatment (AID 1296009). Also: nearly all actives have a fitted effect of over 60% in size. The conditions noted are these: MCC and control cell lines, CellTiter-Glo viability, 72 h; series mostly up to 46 µM. The method in brief:
(§1)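 qHTS format: cells treated with library compounds in DMSO across 8 (NPC) or 11 (MIPE) concentrations. Readout after 72 hr at 37 degree celsius was CellTiter-Glo luminescence.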
In general terms: qHTS replaces the single test concentration by a dilution series.

A further assay relates to MCC-26. The description is as above. The conditions noted are these: MCC and control cell lines, CellTiter-Glo viability, 72 h; series mostly up to 46 µM. The method in brief: as §1
For another assay, the system named is MKL-1. The description is as above. The conditions noted are these: MCC and control cell lines, CellTiter-Glo viability, 72 h; series mostly up to 46 µM. The method in brief: as §1
(In general: In ATP-based viability assays light output follows the ATP content of the culture.)

The test system of the next assay is MKL-2. Described as above. The conditions noted are these: MCC and control cell lines, CellTiter-Glo viability, 72 h; series mostly up to 46 µM. The method in brief: as §1
In a further assay the test system is NIH3T3. Described as above. The conditions noted are these: MCC and control cell lines, CellTiter-Glo viability, 72 h; at 44.8 µM (top of the series) unless noted. The method in brief: as §1
The subject of the next assay is UISO. The description is as above. The conditions noted are these: MCC and control cell lines, CellTiter-Glo viability, 72 h; series mostly up to 46 µM. An outline of the steps:
as §1

For another assay, the system named is WaGa. The description is as above. The conditions noted are these: MCC and control cell lines, CellTiter-Glo viability, 72 h; series mostly up to 46 µM. The method in brief: as §1
In a further assay the test system is C33A. In words: Primary qHTS to identify gynecologic anti-cancer compounds using libraries of approved drugs and bioactive compounds (AID 1345084). Also: nearly all actives have a fitted effect of over 55% in size. The note with it: Gynecologic cancer cell panel viability, ATPlite luminescence, 48 h; series mostly up to 57.5 µM. An outline of the steps: (§2)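 ATP-based viability (ATPlite), 1,000 cells/well, 16 h pre-incubation, 48 h compound at 37 C, 5% CO2, 15 min RT before read.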

The subject of the next assay is CAOV3. The assay is described as above. The note with it: Gynecologic cancer cell panel viability, ATPlite luminescence, 48 h; series mostly up to 57.5 µM. An outline of the steps: as §2
Another assay has as its system CASKI. The assay is described as above. The conditions noted are these: Gynecologic cancer cell panel viability, ATPlite luminescence, 48 h; series mostly up to 57.5 µM. The method in brief: as §2
The test system of a further assay is Es-2. The assay is described as above. The conditions noted are these: Gynecologic cancer cell panel viability, ATPlite luminescence, 48 h; series mostly up to 57.5 µM. The method in brief: as §2
A further assay has as its system HeLa. The assay is described as above. The conditions noted are these: Gynecologic cancer cell panel viability, ATPlite luminescence, 48 h; series mostly up to 57.5 µM. The method in brief:
as §2

The test system of a further assay is Hek293T. Described as above. The note with it: Gynecologic cancer cell panel viability, ATPlite luminescence, 48 h, control line for the selectivity index; series mostly up to 57.5 µM. The method in brief:
as §2

The test system of another assay is JEG-3. Described as above. The note with it: Gynecologic cancer cell panel viability, ATPlite luminescence, 48 h; series mostly up to 57.5 µM. The method in brief: as §2
The subject of the next assay is OV90. The assay is described as above. The note with it: Gynecologic cancer cell panel viability, ATPlite luminescence, 48 h; series mostly up to 57.5 µM. The method in brief:
as §2

Another assay has as its system PA-1. The description is as above. The conditions noted are these: Gynecologic cancer cell panel viability, ATPlite luminescence, 48 h; series mostly up to 57.5 µM. The method in brief: as §2
The test system of the next assay is SKOV3. The description is as above. The conditions noted are these: Gynecologic cancer cell panel viability, ATPlite luminescence, 48 h; series mostly up to 57.5 µM. An outline of the steps:
as §2

A further assay has as its system Tov-21-G. The description is as above. The conditions noted are these: Gynecologic cancer cell panel viability, ATPlite luminescence, 48 h; series mostly up to 57.5 µM. An outline of the steps:
as §2

A further assay deals with Tov112D. Described as above. The note with it: Gynecologic cancer cell panel viability, ATPlite luminescence, 48 h; series mostly up to 57.5 µM. An outline of the steps:
as §2

The nature of assay [1]: Drug repurposing screens with cells derived from glioblastoma tumor samples (AID 1345199). Also: nearly all actives have a fitted effect of over 40% in size. The conditions noted are these: GBM patient neurospheres viability, ATP luminescence, 48 h. An outline of the steps: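 Four patient lines of CD133+ GBM neurospheres were screened at several concentrations; hits were retested in those lines plus three slower-growing GBM lines, using 48-hour treatment and ATP-based viability.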

Setting [2] is: at 45.9 µM (top of the series), tumour line B.
Where [3] appears, read: at 45.9 µM (top of the series), tumour line D.
The mark [4] stands for this setting: at 46.1 µM (top of the series), tumour line C.

Values joined by “and” are separate entries in the source; they are usually repeats but may differ in a detail not shown here. Equal values may be shown once. Results filed as inconclusive are left out. Values without a mark were called inactive. Active and inactive are the calls of the source. Calls follow the shape of the dose curve; as a rule, active = well fitted curve in the direction sought with a large enough effect; inconclusive = small, poorly fitted or top-dose-only effect, or another doubt; inactive = no such curve, though single readings can be large; an effect the other way counts as inactive or inconclusive.
% is scaled to controls: 0 for no effect and ±100 for the full control effect; potency is read from the fitted curve at half-maximal effect.

As for `O=c1[nH]cnc2c1ncn2[C@@H]1O[C@H](CO)[C@@H](O)[C@H]1O`, the Potency result in the assay with MCC-13, with MCC-26, in the assay on MKL-1, in the assay on MKL-2, in the assay on UISO and in the assay on WaGa was “inactive” throughout. The Potency result in the assay with C33A, with CAOV3, in the assay on CASKI, with Es-2, with HeLa and in the assay on Hek293T was “inactive” throughout. Also, the Potency result in the assay on JEG-3, in the assay with OV90, in the assay on PA-1, in the assay on SKOV3, in the assay with Tov-21-G and with Tov112D was “inactive” in each case. In addition, the compound was called inactive in the assay on NIH3T3. The activity, negative = cell killing in assay [1] (setting [2]) was 9.46%; in assay [1] (setting [3]), -5.06%; in assay [1] (at 46 µM (top of the series), tumour line A), 7.03%; in [1] (setting [4]) it was 2.71%.

Take `Oc1cccc(O)c1`: the Potency result with MCC-13, in the assay with MCC-26, with MKL-1, in the assay with MKL-2, with UISO and in the assay on WaGa was “inactive” throughout. In addition, the Potency entry in the assay with C33A, in the assay with CAOV3, with CASKI, in the assay on Es-2, with HeLa and with Hek293T was “inactive” throughout. In addition, the Potency result with JEG-3, with OV90, in the assay on PA-1, in the assay on SKOV3, in the assay on Tov-21-G and in the assay with Tov112D was “inactive” each time. In addition, the call in the assay on NIH3T3 was inactive. In addition, the activity, negative = cell killing is -16.6% in [1] (setting [2]), -5.28% in assay [1] (setting [3]) and 27.8% in assay [1] (setting [4]).

In the case of `CC(C)(C)C(=O)C(Oc1ccc(Cl)cc1)n1ccnc1` (stereo not drawn), the Potency result with MCC-13, in the assay with MCC-26, with MKL-1, in the assay on MKL-2, in the assay with WaGa and in the assay with C33A was “inactive” each time. For the same compound, the Potency entry in the assay with CAOV3, with CASKI, in the assay on Es-2, with HeLa, with Hek293T and with JEG-3 was “inactive” throughout. Moreover, the Potency entry in the assay on OV90, in the assay on PA-1, in the assay on SKOV3, in the assay on Tov-21-G and in the assay with Tov112D was “inactive” throughout. The compound was called inactive in the assay on NIH3T3. Besides, the Potency with UISO was 11.9 µM (active); in [1] (tumour line A), 12.6 µM (active). The activity, negative = cell killing in assay [1] (setting [2]) was -7.03%; in [1] (setting [3]), -26.6%; in assay [1] (setting [4]), -0.0869%.

With `CCOC(CN1CCN(CC(C)C(=O)c2ccccc2)CC1)c1ccccc1` (stereo not drawn), the Potency result in the assay with MCC-13, with MCC-26, in the assay on MKL-1, in the assay on MKL-2, in the assay on UISO and with WaGa was “inactive” in each case. Besides, the Potency result in the assay on C33A, in the assay on CAOV3, in the assay with CASKI, in the assay on Es-2, in the assay with HeLa and in the assay with Hek293T was “inactive” throughout. For the same compound, the Potency result in the assay with JEG-3, with OV90, in the assay with PA-1, in the assay with SKOV3, with Tov-21-G and in the assay with Tov112D was “inactive” in each case. The compound was called inactive in the assay with NIH3T3. Moreover, in assay [1] (setting [2]), the activity, negative = cell killing was -10.2%. Moreover, the Potency in assay [1] (tumour line A) is 12.6 µM (active).

For the compound `Oc1cn2c(n1)Nc1ccc(Cl)c(Cl)c1C2`, the Potency entry in the assay on MCC-13, with MCC-26, with MKL-1, in the assay on MKL-2, in the assay on UISO and with WaGa was “inactive” throughout. Moreover, the Potency entry with C33A, with CAOV3, with CASKI, with Es-2, with JEG-3 and with OV90 was “inactive” throughout. For the same compound, the Potency result in the assay with SKOV3, with Tov-21-G and in the assay on Tov112D was “inactive” in each case. Also, in the assay with NIH3T3, the outcome was “inactive [at 17.4 µM]”. For the same compound, in the assay with PA-1, the Potency was 0.355 µM (active). Besides, the activity, negative = cell killing in assay [1] (setting [3]) was -7.52%; in [1] (setting [4]), -8.47% and 1.08%.
